# Assay results taken from PubChem BioAssay AID602244 (Sanford-Burnham Center for Chemical Genomics, 2012).
# The whole screen tested about 360,000 compounds, of which about 1,300 (0.36%) were called active. The sample holds actives, similar compounds and a random draw of the others, so the mix is not that of the screen. A number with no mark means an inactive call. No stated cut-off is given here; in the data, active means inhibition above about 34% (passing the limit was not always enough); inactive means the rest.
# Target: C-X-C chemokine receptor type 6 (Homo sapiens) (UniProt O00574)
# Sequence (O00574 whole entry, looked up): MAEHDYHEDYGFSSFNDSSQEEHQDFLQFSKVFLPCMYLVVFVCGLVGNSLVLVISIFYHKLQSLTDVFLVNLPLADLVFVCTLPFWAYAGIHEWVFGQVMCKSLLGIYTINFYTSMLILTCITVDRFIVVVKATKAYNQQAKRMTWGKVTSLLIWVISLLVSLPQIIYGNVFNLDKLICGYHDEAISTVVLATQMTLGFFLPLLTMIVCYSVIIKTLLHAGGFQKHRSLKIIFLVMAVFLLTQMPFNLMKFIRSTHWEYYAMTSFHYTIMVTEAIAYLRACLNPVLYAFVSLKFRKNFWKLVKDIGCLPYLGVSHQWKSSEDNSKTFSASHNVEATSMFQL
# Assay: CXCR6 receptor inhibitors, primary screen, cell-based, beta-arrestin, luminescence, CHO-K1 PathHunter, 1536-well (AID 602244);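 further: antagonist mode with CXCL16 agonist at 10 nM final; 0% = 10 nM CXCL16 with DMSO and 100% = unstimulated wells without agonist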
# Settings: at 20 µM, stronger effect = higher value
row,SMILES,inhibition
1,Cn1c(O)c(C=NCCCC(=O)O)c(=O)n(C)c1=O,-3.2%
2,Cc1cc(C)cc(NC(=S)NC2CC3CCCC(C2)N3Cc2cccs2)c1 (stereo not given),3.2%
3,CCCCC(=O)N/N=C/c1c(O)n(CC)c(=S)n(CC)c1=O,58.7% (active)
4,CC(=O)OC1C2(CC3N4C(=O)C5(CO)SSC4(CC31O)C(=O)N5C)OC(C)C(C)(C)C2=O (stereo not given),99.4% (active)
5,O=C1NC(=O)C(CCOc2ccccc2)(CCc2ccccc2)C(=O)N1,-10%
6,Cc1ccc(-c2nn(CCC#N)cc2C(=O)O)cc1C,9.5%
7,CCOC(=O)C1=C(C)OC(N)=C(C(=O)OC)C12C(=O)Nc1ccc(Br)cc12 (stereo not given),9.8%
8,COc1ccc(S(=O)(=O)NCc2ccc(C(=O)N3CCC4(CC3)OCCO4)cc2)cc1,3.3%
9,Cc1cccc(N2C(=O)NC(=O)/C(=C\c3cnn(-c4ccccc4)c3)C2=O)c1,51.1% (active)
10,C/C=C/CC1(CC)C(=O)NC(=S)NC1=O,-5.1%
11,Oc1cc2c(cc1CN1CCN(c3ccccc3)CC1)OCO2,5.6%
12,O=C(N/N=C/c1c(O)n(Cc2ccccc2)c(=O)[nH]c1=O)c1ccccc1,7.9%
13,CCCC[N+]1(C)C2CC(OC(=O)C(CO)c3ccccc3)CC1C1OC12 (stereo not given),0.8%
14,C=CCN1C(=O)C2(C(C(=O)OCC)=C(N)Oc3c2c(=O)oc2ccccc32)c2ccccc21 (stereo not given),-2.4%
15,CNC(=O)O/N=C(\N)Cc1csc2ccc(Cl)cc12,0%
